About 50,000 (12%) of roughly 420,000 compounds were called active. Not shown: some 26% with an inconclusive outcome. The call rests on the fitted dose curve; in most records, active means well fitted inhibition curve with a large enough effect; inconclusive means small, poorly fitted or top-dose-only effect; inactive means flat fitted curve, though single readings scatter. The entries come from a sample that favours actives as a whole. Entries that show only a call come without a potency.
Potency means the concentration at half of the fitted maximal effect.

This assay is described as follows: qHTS for Inhibitors of human tyrosyl-DNA phosphodiesterase 1 (TDP1): qHTS in cells in presence of CPT. Further: nearly all actives have a fitted effect of over 55% in size. To be noted: chicken DT40 Tdp1-/-;hTDP1 cells + 20 nM CPT, ATP luminescence, 48 h; series mostly up to 46.2 µM. In a few lines:
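Chicken DT40 Tdp1-/- cells complemented with human TDP1, 400 cells/well, exposed to compounds plus 20 nM camptothecin for at least 48 h at 37 C; viability read as ATP content by CellTiter-Glo luminescence.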
In general terms: qHTS replaces the single test concentration by a dilution series.
As for `CCOc1ccc(NC(=O)[C@H](C)NC(=O)C2CC(=O)N(c3ccc(OC)cc3)C2)cc1` (stereo partly specified), the Potency entry is “inactive”.
For `Cc1ccc(C)c(NC(=O)C2CCCN(S(=O)(=O)c3cn(C)cn3)C2)c1` (stereo unspecified), the Potency entry is “inactive”.
Take `COc1ccc(CCN2CNc3c(c(=O)n(C)c(=O)n3C)C2)cc1OC`: the Potency result is “inactive”.
Consider `C=C(C)Cn1c(N2CCCC2)nc2c1c(=O)[nH]c(=O)n2C`, for which the Potency result is “inactive”.
For the compound `CC1(C)CN(Cc2cccnc2)C(=O)[C@H]1CC(=O)Nc1ccc(Br)cc1`, the Potency result was “inactive”.
For `CCOC(=O)c1c(NC(=O)/C=C/c2ccc(OC)cc2)sc2c1CCC(C)C2` (stereo unspecified), the Potency result is “inactive”.
As for `O=C(Nc1ccc(C(=O)O)c(O)c1)c1ccccc1`, the Potency entry was “inactive”.
In the case of `COCCn1c(CN2CCC(Cc3ccccc3)CC2)nc2c1c(=O)n(C)c(=O)n2C`, the Potency is 8.2 µM (active).
As to `N#C/C(=C\c1cccnc1)C(=O)Nc1ccc(SC(F)F)cc1`, the Potency result was “inactive”.
With `CC1=C(C(=O)Nc2ccccc2)C(c2ccc(C)cc2)n2nc(SCc3ccccc3C)nc2N1` (stereo unspecified), the Potency entry is “inactive”.
With `Cc1c(CN2CCCC(C(=O)c3cccc(Cl)c3)C2)c(=O)n(-c2ccccc2)n1C` (stereo unspecified), the Potency entry was “inactive”.
For the compound `CC(=O)c1cccc(NC(=O)COc2ccc(S(=O)(=O)N3CCOCC3)cc2)c1`, the Potency entry was “inactive”.
In the case of `CN(C(=O)COC(=O)CCCc1c[nH]c2ccccc12)c1c(N)n(Cc2ccccc2)c(=O)[nH]c1=O`, the Potency entry was “inactive”.
Take `Cc1ccc(NC(=O)[C@H](Cc2ccccc2)NC(=O)C2CCNCC2)cc1`: the Potency result was “inactive”.
Turning to `CC(=O)NCCC(=O)Nc1cc(S(=O)(=O)N2CCCCC2)ccc1Oc1cccc(C)c1`, the Potency entry is “inactive”.
Regarding `Cc1ccc(CN(CC(=O)NCC2CCCO2)S(=O)(=O)c2ccc(C)cc2)cc1` (stereo unspecified), the Potency entry was “inactive”.
For the compound `Cc1ccc(-n2c(SCC(=O)Nc3ncc(Cl)cc3Cl)nc3ccccc32)cc1`, the Potency is 14.6 µM (active).
For `COc1ccccc1Nc1nnc(SC(C)C(=O)NC2CC2)s1` (stereo unspecified) the value was “inactive”.
Consider `COc1cc(OC)cc(-c2nnc(N(C)C(=O)c3ccncc3)s2)c1`, for which the Potency result is “inactive”.
For `N#CCc1ccc(OC(=O)c2cccnc2)cc1` the value was “inactive”.
For `CCC(C)N(c1ccc(/C=C/c2ccnc3ccccc23)cc1)C(C)CC` (stereo unspecified) the value was 7.08 µM (active); for `CCN(CC(=O)Nc1ccc(OC)cc1)C(=O)c1ccc(=O)n(Cc2ccccc2)n1`, “inactive”; for `COc1ccc(/C=C2\CCc3ccccc3C2=O)c(OC)c1OC`, 23.1 µM (active).
As for `O=C(CSCc1ccccc1)Nc1ccccc1`, the Potency entry was “inactive”.
As for `O=C(NCCCN1CCOCC1)c1ccccc1NS(=O)(=O)c1ccc(Br)cc1`, the Potency entry was “inactive”.
As for `Nc1cc2c(cc1Br)-c1ccc(F)cc1C2=O`, the Potency result was “inactive”.

The values are drawn from PubChem BioAssay AID686979 (National Center for Advancing Translational Sciences (NCATS), 2013).
